TIM10 inh: inhibits growth of TIM10 yeast strain | S. cerevisiae TIM10 strain growth, BacTiter-Glo luminescence, 24 h | inhibition, % at 10 µM | actives 1.4% (n = 330,000);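 active means inhibition of 40% or more at the single tested concentration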;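 further: wild-type TIM10 isogenic control strain grown at permissive 25 °C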
tim23-1 inh: growth inhibitors of tim23-1 mutant yeast | S. cerevisiae tim23-1 growth, BacTiter-Glo luminescence, 24 h | inhibition, % at 20 µM | actives 1.3% (n = 330,000);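 active means growth inhibition of the mutant yeast at or above 50%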;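 further: temperature-sensitive mutant grown at 25 °C; plate controls were DMSO-treated mutant yeast for no effect and medium wells lacking yeast for full effect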
SKKanGAS inh: blocks kanamycin growth of S. pyogenes SKKanGAS strain. BacTiter-Glo, 6 h. inhibition, % at 7.5 µM. actives 1.3% (n = 300,000). AID 1662;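 active means mean replicate score, as percent of positive control median, at least 50; inconclusive means mean below 50 but one replicate at or above 50; inactive means mean and every replicate below 50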;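 further: strain carries kanamycin resistance gene driven by streptokinase promoter and grows in 40 µg/ml kanamycin; loss of luminescence reflects streptokinase promoter inhibition or plain growth inhibition; 0% = median of DMSO wells and 100% = positive control at its reference dose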
tim10-1 inh: tim10-1 yeast growth inhibition | inhibition, % at 20 µM | S. cerevisiae tim10-1 ts strain growth, BacTiter-Glo, 24 h | actives 2.2% (n = 330,000) | AID 463190;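 active means inhibition of at least 40%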;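 further: mutant grown at 25 °C; 0% = DMSO wells with yeast and 100% = wells holding no yeast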
PfHsp90 set2: growth inhibition of yeast expressing Plasmodium Hsp90 | S. cerevisiae expressing PfHsp90, BacTiter-Glo ATP, 48 h; yeast lacking PDR1 and PDR3 efflux regulators | inhibition, % at 9.4 µM | actives 0.32% (n = 310,000);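 active means every replicate shows inhibition above about 80%, whatever the replicate mean, limit read from the data; inconclusive means mean inhibition reaches the set limit but some replicate falls short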;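 further: 0% = DMSO neutral controls and 100% = 20 µM radicicol positive controls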
tim10-1 confirm: confirmation of tim10-1 mutant yeast growth inhibitors. shares compounds with tim10-1 inh. actives 56% (n = 7,400). inhibition, % at 20 µM. S. cerevisiae tim10-1 ts strain growth, BacTiter-Glo, 24 h. AID 463213;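 active means inhibition of yeast growth at or above a set limit in either of two repeat tests at 20 µM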;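 further: tim10-1 mutant grown at permissive 25 °C to find synthetic lethal compounds; 0% = DMSO yeast wells and 100% = medium wells without yeast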
Starred values were filed as active, the others as inactive. Shown are actives, neighbours in structure and some others; about 4.4% of the full set was active somewhere.

`COc1ccc(-c2nc3ccccn3c2NCc2ccc3c(c2)OCO3)cc1` gave TIM10 inh 34, tim23-1 inh 39, SKKanGAS inh -1, tim10-1 inh 42*, PfHsp90 set2 9 and tim10-1 confirm 13.
For CCCn1c(C)nc2c(c1=O)c1nc3ccccc3nc1n2CCC1=CCCCC1 the results were TIM10 inh 7, tim23-1 inh 39, SKKanGAS inh 11, tim10-1 inh 49* and tim10-1 confirm -2.
For CCOC(=O)c1ccc(NC(=O)c2ccc3c(c2)C(=O)N(Cc2cccnc2)C3=O)cc1 the results were TIM10 inh -14, tim23-1 inh -4, SKKanGAS inh -2, tim10-1 inh -4 and PfHsp90 set2 -2.
`CC(C)C[C@H](NC(=O)c1nc[nH]c1C(=O)NCC(=O)OC(C)(C)C)C(=O)OC(C)(C)C` gave TIM10 inh 13, tim23-1 inh 25, SKKanGAS inh 9, tim10-1 inh 9 and PfHsp90 set2 30.
Screening Cc1c(C(=O)N2CCc3ccccc3C2)oc2ccc(S(=O)(=O)N3CCCCCC3)cc12 returned TIM10 inh 21, tim23-1 inh 36, SKKanGAS inh 9, tim10-1 inh 43*, PfHsp90 set2 -2 and tim10-1 confirm 22.
`Cc1cc(C)nc(NN=C(c2ccccc2)c2ccccc2)n1` gave TIM10 inh 25, tim23-1 inh 42, SKKanGAS inh -4, tim10-1 inh 47*, PfHsp90 set2 10 and tim10-1 confirm 24.
For Cc1ccc(COC(=O)CN2C(=O)NC3(CCCCC3C)C2=O)cc1 (stereo not drawn) the results were TIM10 inh 4, tim23-1 inh 19, tim10-1 inh 21 and PfHsp90 set2 -8.
Screening C=C(C)COc1ccc(-c2[nH]ncc2-c2ccc(OC)c(OC)c2)c(O)c1 returned TIM10 inh 33, tim23-1 inh 36, SKKanGAS inh 2, tim10-1 inh 46*, PfHsp90 set2 -3 and tim10-1 confirm 34*.
C=CCc1c(C)nc(-c2ccccc2)nc1N/N=C/c1ccccc1 was read as TIM10 inh 33, tim23-1 inh 36, SKKanGAS inh -3, tim10-1 inh 46*, PfHsp90 set2 12 and tim10-1 confirm 32*.
`Cc1ccc(C)c(S(=O)(=O)Nc2ccc(C(=O)NCCCN3CCOCC3)cc2)c1` gave TIM10 inh -2, tim23-1 inh 9, SKKanGAS inh 0, tim10-1 inh 0 and PfHsp90 set2 4.
COC(=O)c1cc(Cl)cc2c(C)c(C3(O)CCCCC3)[nH]c12 was read as TIM10 inh -16, tim23-1 inh -11, SKKanGAS inh 43, tim10-1 inh 39 and PfHsp90 set2 -5.
Screening C/C(=N\NC(=S)Nc1c(C)cccc1C)c1cc2ccccc2o1 returned TIM10 inh 37, tim23-1 inh 10, SKKanGAS inh -3, tim10-1 inh 42*, PfHsp90 set2 -7 and tim10-1 confirm 28.
For CCOC(=O)c1c(NC(=O)COC(=O)CCNS(=O)(=O)c2ccccc2)sc(C(=O)NC)c1C the results were PfHsp90 set2 2.
`CN(C)CCCN(C(=O)c1ccc2c(c1)CCCC2)c1nc2cc3c(cc2s1)OCO3` gave TIM10 inh 17, tim23-1 inh 17, SKKanGAS inh 3, tim10-1 inh 42*, PfHsp90 set2 18 and tim10-1 confirm 25.
Screening COc1cc(C(=O)N/C(=C\c2cn(C)c3ccccc23)C(=O)NCCCN2CCOCC2)cc(OC)c1OC returned TIM10 inh 10, tim23-1 inh 5, SKKanGAS inh 3, tim10-1 inh -5 and PfHsp90 set2 -1.
Screening O=C(C1CC(=O)N(c2ccc(F)cc2)C1)N1CCC(c2nc3ccccc3[nH]2)CC1 (stereo not drawn) returned TIM10 inh 10, tim23-1 inh 14, SKKanGAS inh 0, tim10-1 inh 9 and PfHsp90 set2 4.
Screening CC(C)C[C@H](NC(=O)c1nc[nH]c1C(=O)NCCCCCN)C(=O)OCc1ccccc1 returned TIM10 inh -3, tim23-1 inh 16, tim10-1 inh 7 and PfHsp90 set2 15.
CCCN(CCO)C1CCN(CCc2ccccc2)CC1 was read as TIM10 inh -12, tim23-1 inh -13, SKKanGAS inh 8, tim10-1 inh -6 and PfHsp90 set2 -6.
For C=C1CCC[C@]2(C)C[C@H]3OC(=O)C(CNCCN(C)C)[C@H]3CC12 (stereo partly drawn) the results were TIM10 inh 16, tim23-1 inh 33, SKKanGAS inh -2, tim10-1 inh 46*, PfHsp90 set2 -26 and tim10-1 confirm 44*.
Screening CCOC(=O)CCCCCN1C(=O)c2cccc3cccc(c23)C1=O returned TIM10 inh -8, tim23-1 inh 17, SKKanGAS inh 1, tim10-1 inh -25 and PfHsp90 set2 -1.
`CN1CCN(S(=O)(=O)c2cccc(C(=O)Oc3cccc(Br)c3)c2)CC1` gave TIM10 inh 23, tim23-1 inh 49, SKKanGAS inh -5, tim10-1 inh 41*, PfHsp90 set2 -17 and tim10-1 confirm 21.
CC(=O)c1sc(N/N=C2\CC3CCC2(C)C3(C)C)nc1C (stereo not drawn) was read as TIM10 inh 26, tim23-1 inh 30, SKKanGAS inh 12, tim10-1 inh 43*, PfHsp90 set2 -6 and tim10-1 confirm 23.
Screening O=C(O)C(Cc1ccccc1[N+](=O)[O-])N1C(=O)c2ccccc2C1=O (stereo not drawn) returned PfHsp90 set2 -11.
Screening O=C(NCCc1nc2ccccc2[nH]1)c1cc([N+](=O)[O-])cc([N+](=O)[O-])c1 returned TIM10 inh 10, tim23-1 inh 7, SKKanGAS inh 1, tim10-1 inh 21 and PfHsp90 set2 5.
For O=C(COC(=O)COc1ccccc1)Nc1ncc([N+](=O)[O-])s1 the results were TIM10 inh 10, tim23-1 inh -2, tim10-1 inh -5 and PfHsp90 set2 0.
`COC(=O)c1c(NC(=O)C(=O)N2CCOCC2)sc2c1CCCC2` gave TIM10 inh 10, tim23-1 inh 49, SKKanGAS inh -4, tim10-1 inh 52*, PfHsp90 set2 -10 and tim10-1 confirm 3.
For C=CCSc1nnc(NC(=O)C2CC(=O)N(Cc3ccc(C)cc3)C2)s1 (stereo not drawn) the results were TIM10 inh 11, tim23-1 inh 8, tim10-1 inh 8 and PfHsp90 set2 -1.
Screening Cc1ccc(-n2nc3c4c(cccc4c2=O)-c2ccccc2-3)cc1 returned TIM10 inh 19, tim23-1 inh 7, SKKanGAS inh 9, tim10-1 inh 42* and tim10-1 confirm 23.
For Cc1ccc2c(C)c(C(=O)N3CCN(Cc4ccc5c(c4)OCO5)CC3)oc2c1C the results were TIM10 inh 20, tim23-1 inh 43, SKKanGAS inh 0, tim10-1 inh 47*, PfHsp90 set2 8 and tim10-1 confirm 8.
For O=C(Nc1nc2cc3c(cc2s1)OCO3)c1ccco1 the results were SKKanGAS inh 11 and PfHsp90 set2 33.
